Data on 39 compounds can be found in the supplement of paper PMC13380429.

The first test concerns Vero E6 infected with SARS-CoV-2. Kind of test: morphology score (similarity to uninfected cells); higher = more like uninfected cells. Particulars: 24 h.
Regarding `COc1ccc2cc1Oc1cc3c(cc1OC)CC[N+](C)(C)[C@H]3Cc1ccc(cc1)Oc1c(OC)c(OC)cc3c1[C@@H](C2)[N+](C)(C)CC3` [metocurine] (10 µM), the morphology score came out at 0.103.
Still for that read-out and setting: the value for `FC(F)(F)c1cc(NC(=S)Nc2ccc(Br)cc2-c2nnn[nH]2)cc(C(F)(F)F)c1` (10 µM) was 0.0928.
`COC(=O)c1ccc(N2CCN(C)CC2)c(NC(=O)c2cccc(OC)c2)c1` (10 µM) displayed a morphology score of 0.142.
Same read-out and setting: the value for `Oc1cccc(Nc2ncc(F)c(Nc3cccc(O)c3)n2)c1` (0.833333 µM) was 0.183; that for `CC(C)c1onc(-c2c(Cl)cccc2Cl)c1COc1ccc(/C=C/c2cccc(C(=O)O)c2)c(Cl)c1` (10 µM) was 0.151.
On the same count and under the same terms, under `O=c1c(-c2ccc(O)cc2)coc2cc(O)ccc12` [daidzein] (10 µM) stands 0.126.
Compound `CC(C)(C)[C@H]1CC[C@H](CC2=C(O)C(=O)c3ccccc3C2=O)CC1` [buparvaquone] (0.833333 µM) came in with a morphology score of 0.0418.
On the same count and under the same terms, the value for `O=C(O)c1ccccc1Nc1cc(Cl)ccc1C(=O)O` [lobenzarit] (10 µM) was 0.04.

The test system is the same in another test. Put plainly: SARS-CoV-2 infection rate relative to infected DMSO; higher = more infection, active = 60 or less. Particulars: 24 h.
Take `Clc1cccc(/C=N/N=C/c2cccc(Cl)c2)c1` [3,3'-dichlorobenzaldazine] (10 µM): the SARS-CoV-2 infection rate was 99% (inactive).
On the same count and under the same terms, the value for `CCCCCC(O)CCCC(=O)O` (configuration not stated) (10 µM) was 103% (inactive); that for `c1cc2c(cc1C1CCCCC1)c1c3n2CCNC3CCC1` (configuration not stated) [tetrindole] (0.833333 µM) was 108% (inactive); that for `c1ccc2nc(N3CCNCC3)ccc2c1` [quipazine] (10 µM) was 104% (inactive).
With `CCCCCCCCCCCCCCCCOc1nc2ccc(C)cc2c(=O)o1` [cetilistat] (10 µM), the SARS-CoV-2 infection rate was 104% (inactive).
On the same count and under the same terms, the value for `CC1(C)CC(=O)c2c(C(F)(F)F)nn(-c3ccc(C(N)=O)c(N[C@H]4CC[C@H](OC(=O)CN)CC4)c3)c2C1` (10 µM) was 108% (inactive); that for `CCCC[C@]1(CC)CS(=O)(=O)c2cc(CNC(CC(=O)O)CC(=O)O)c(OC)cc2[C@@H](c2ccccc2)N1` (10 µM) was 90.5% (inactive).
Still for that read-out and setting: under `CC1/C=C/C=C/C=C/C=C/C=C/C=C/C=C/C(OC2O[C@H](C)[C@@H](O)[C@H](N)[C@@H]2O)CC(O)C(C(=O)O)C(O)CC(=O)CC(O)CC(O)CC(O)CC(=O)CCCC(=O)CC(=O)OC1C(C)CC(C)C(O)CC(=O)c1ccc(N)cc1` (some centres not stated) [candicidin] (0.833333 µM) stands 100% (inactive); under `COc1ccc2[nH]c([S+]([O-])Cc3ncc(C)c(OC)c3C)nc2n1` (configuration not stated) [tenatoprazole] (10 µM), 105% (inactive); under `Cc1cc(Nc2ncc(Cl)c(Nc3ccccc3S(=O)(=O)C(C)C)n2)c(OC(C)C)cc1C1CCNCC1` [ceritinib] (0.833333 µM), 104% (inactive).
In the case of `O=c1c2ccccc2nc2n1CCc1c-2[nH]c2ccccc12` [rutaecarpine] (10 µM), the SARS-CoV-2 infection rate is 105% (inactive).
As for `CCCN1CC(NS(=O)(=O)N(CC)CC)CC2Cc3c(O)cccc3CC21` (configuration not stated) [quinagolide] (10 µM), the SARS-CoV-2 infection rate was 112% (inactive).
On the same count and under the same terms, the value for `CC[C@H](CO)Nc1nc(NCc2ccccc2)c2ncn(C(C)C)c2n1` [roscovitine] (10 µM) was 96% (inactive); that for `CC(C(=O)O)c1ccc(CC2CCCC2=O)cc1` (configuration not stated) [loxoprofen] (10 µM) was 108% (inactive); that for `CC1=C(CC(=O)O)c2cc(F)ccc2/C1=C\c1ccc([S+](C)[O-])cc1` (configuration not stated) [sulindac] (10 µM) was 104% (inactive).
With `CC(=O)O[C@]1(C(C)=O)CC[C@H]2[C@@H]3C[C@H](C)C4=CC(=O)C=C[C@]4(C)[C@@]3(F)[C@@H](O)C[C@@]21C` [fluorometholone-acetate] (10 µM), the SARS-CoV-2 infection rate was 105% (inactive).
The same measure, in the same setting: the value for `O=C(O)Cc1cccnc1C(=O)O` [homoquinolinic-acid] (10 µM) was 102% (inactive).
The same measure, in the same setting: the value for `COc1ccc(CCNCc2ccc(OCc3ccc(Cl)nc3)c(OC)c2)cc1OC` (10 µM) was 98% (inactive).
Still for that read-out and setting: the value for `CCCc1c(OCCCOc2ccc(OCC(=O)O)cc2)ccc(C(C)=O)c1O` (10 µM) was 106% (inactive).
As to `CC(=O)OCC(=O)[C@H]1CC[C@H]2[C@@H]3CCC4=CC(=O)CC[C@]4(C)[C@H]3CC[C@]12C` [deoxycorticosterone-acetate] (10 µM), the SARS-CoV-2 infection rate was 102% (inactive).
Same read-out and setting: the value for `CCOc1ccc(NC(C)=O)cc1` [phenacetin] (10 µM) was 116% (inactive).
`CC(C)Oc1ccc(-c2nn([C@@H](C)c3oc4ccc(F)cc4c(=O)c3-c3cccc(F)c3)c3ncnc(N)c23)cc1F` (10 µM): the SARS-CoV-2 infection rate is 106% (inactive).
Same read-out and setting: the value for `c1ccc(CNCc2ccc(CN3CCCNCCNCCCNCC3)cc2)nc1` (10 µM) was 100% (inactive); that for `CNC(=O)c1cccc(-c2ccc3c(N4CCOC[C@@H]4C)nc(N4CCOC[C@@H]4C)nc3n2)c1` (10 µM) was 108% (inactive); that for `C[C@H](/C=C/[C@H](C)C(C)(C)O)[C@H]1CC[C@H]2/C(=C/C=C3C[C@@H](O)C[C@H](O)C3)CCC[C@]12C` [paricalcitol] (10 µM) was 104% (inactive).
The same measure, in the same setting: under `N[C@@H](Cc1ccc(Cl)cc1)C(=O)O` (racemic) [fenclonine-(+/-)] (10 µM) stands 109% (inactive).
On the same count and under the same terms, the value for `O=C(O)CCC(=O)OC[C@@H](NC(=O)C(Cl)Cl)[C@H](O)c1ccc([N+](=O)[O-])cc1` [chloramphenicol-sodium-succinate] (10 µM) was 108% (inactive).
Turning to `CCC(C)n1ncn(-c2ccc(N3CCN(c4ccc(OCC5COC(Cn6cncn6)(c6ccc(Cl)cc6Cl)O5)cc4)CC3)cc2)c1=O` (configuration not stated) [itraconazole] (10 µM), the SARS-CoV-2 infection rate is 104% (inactive).
Still for that read-out and setting: under `Cc1ccc(F)c(NC(=O)Nc2ccc(-c3cccc4[nH]nc(N)c34)cc2)c1` [linifanib] (10 µM) stands 118% (inactive); under `NCCc1ccc(O)c(O)c1` [dopamine] (10 µM), 100% (inactive).
Still for that read-out and setting: the value for `C[C@]12CC[C@H](O)C[C@H]1CC[C@@H]1[C@@H]2C[C@@H](O)[C@]2(C)[C@@H](C3=CC(=O)OC3)CC[C@]12O` [digoxigenin] (0.833333 µM) was 99.5% (inactive).
Same read-out and setting: the value for `COc1ccc2cc1Oc1cc3c(cc1OC)CC[N+](C)(C)[C@H]3Cc1ccc(cc1)Oc1c(OC)c(OC)cc3c1[C@@H](C2)[N+](C)(C)CC3` [metocurine] (10 µM) was 104% (inactive); that for `FC(F)(F)c1cc(NC(=S)Nc2ccc(Br)cc2-c2nnn[nH]2)cc(C(F)(F)F)c1` (10 µM) was 98% (inactive); that for `COC(=O)c1ccc(N2CCN(C)CC2)c(NC(=O)c2cccc(OC)c2)c1` (10 µM) was 105% (inactive).
On to `Oc1cccc(Nc2ncc(F)c(Nc3cccc(O)c3)n2)c1` (0.833333 µM), for which the SARS-CoV-2 infection rate is 100% (inactive).
On the same count and under the same terms, under `CC(C)c1onc(-c2c(Cl)cccc2Cl)c1COc1ccc(/C=C/c2cccc(C(=O)O)c2)c(Cl)c1` (10 µM) stands 96.5% (inactive); under `O=c1c(-c2ccc(O)cc2)coc2cc(O)ccc12` [daidzein] (10 µM), 95% (inactive).
The same measure, in the same setting: the value for `CC(C)(C)[C@H]1CC[C@H](CC2=C(O)C(=O)c3ccccc3C2=O)CC1` [buparvaquone] (0.833333 µM) was 94% (inactive).
The same measure, in the same setting: under `O=C(O)c1ccccc1Nc1cc(Cl)ccc1C(=O)O` [lobenzarit] (10 µM) stands 113% (inactive).
